Bioassay records (PubChem)
Many of the other results were omitted from the sample, so hits are more common in it than they were.
Pf Dd2 inh – inhibitors of Plasmodium falciparum Dd2 growth; P. falciparum Dd2 growth, SYBR Green, 72 h; Potency, µM (doses to about 28.9 µM), hits mostly inhibitors; actives 4.3% (n = 120,000); active = well fitted inhibition curve with a large enough effect; also: nearly all actives have a fitted effect of over 65% in size
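Infected erythrocytes (Dd2, 0.3% parasitemia, 2.5% hematocrit final) are added to compound in RPMI-1640/Albumax II medium, grown 72 h at 37C in low oxygen, then lysed with saponin/Triton-X containing SYBR Green and read by fluorescence.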
A number is an active result; – = inactive; [ ] = remark or other dose.

SMILES	Pf Dd2 inh
CCn1cc(-c2ccc(Cl)cc2)cc1C(=O)NCCN1CCOCC1	–
CC1=C[C@@H](CN(C)CCO)[C@H](C(C)C)C[C@H]1Cc1nnc(-c2ccc(N(C)C)cc2)o1	2.51µM
COCCN1CCC(N2CCN(S(=O)(=O)Cc3ccc(F)cc3Cl)CC2)C1=O (stereo not given)	–
CC(C)c1nc2c(c(-c3ccc(O)cc3)n1)CN(C(=O)C1CCCC1)CC2	–
COCCN(C)C[C@H]1C[C@H](CO)CN(C(=O)c2[nH]nc(-c3ccccc3)c2C)C1	–
CC1(C)CNC(=O)c2nc(CC3(O)CCCC3)[nH]c2C1	–
O=C(c1cnc(Cc2c(Cl)cccc2Cl)[nH]c1=O)N1CCCCC1	–
O=C(C1CCCC1)N1CCC2(CC1)NC(=O)N(c1ccccc1)N2	–
CCn1ccnc1CN1CCCC12CCN(c1ccc(C(F)(F)F)cn1)CC2	–
O=C1NCc2ccccc2CC12CCCCN2Cc1ccnc2ccccc12 (stereo not given)	8.9µM
CC(C)c1nncn1C1CCN(S(=O)(=O)c2cccc(F)c2)CC1	–
O=C(Nc1ccc(-c2nnc3n2CCCC3)cc1)C1CCC1	–
Clc1ccccc1C1(c2ccnc(CC3CC3)n2)CCNCC1	5µM
O=C(c1ccn[nH]1)N1CCN(Cc2cnn3cccnc23)CC(O)C1 (stereo not given)	–
O=C(NC1CCCC1)c1ccc2c(=O)n(Cc3ccccc3)c(SCc3ccc([N+](=O)[O-])cc3)nc2c1	3.2µM
Cc1ccc(C(=O)N2CCC(c3nn(-c4ccc(Cl)cc4)c(=O)[nH]3)CC2)cc1	–
CCc1ccccc1NC(=O)Cn1c(=O)n(Cc2ccccc2)c(=O)c2c(C)c(C(=O)N(C)C)sc21	4.47µM
COc1ccc2cc(CN3CCC(OC)CC3)c(-c3cccc(C)c3)nc2c1	10µM
O=C1COCC2(CN1Cc1c(F)cccc1Cl)CN(c1ccc(C(F)(F)F)cn1)C2	–
COc1ccc(C[C@H](NC(=O)[C@@H]2C[C@H](NC(=O)CC(C)(C)C)CN2C(=O)CC(C)(C)C)C(N)=O)cc1	–
COc1ccc(N2C(=O)CS(=O)(=O)C23C(=O)N(Cc2ccccc2)c2ccccc23)cc1 (stereo not given)	–
Cc1ccc(CN2CC[C@H](c3nc4ccc(C(F)(F)F)cc4[nH]3)C2)cc1	11µM
CNC(=O)[C@@H]1CN(C(=O)Cc2ccc(OC)c(Cl)c2)C[C@H]1COC	–
CC(C)NC(=O)Nc1ccc([C@H]2OCC(=O)N[C@@H]2CO)cc1	–
FC(F)(F)c1ccc2nc([C@H]3CCN(Cc4ncc[nH]4)C3)[nH]c2c1	–
SMILES	Pf Dd2 inh
CCOC(=O)c1cccc(NC(=O)N2CC=C(c3c[nH]c4ccccc34)CC2)c1	6.3µM
Cc1ncsc1CN1CCc2nc(N3CCN(C)CC3)sc2C1	–
Cc1ccc2[nH]c(CN(Cc3cnn(C)c3)C3CC3)cc(=O)c2c1	–
COc1ccc(NC(=O)CSc2cn(CCNC(=O)c3ccc(OC)cc3)c3ccccc23)cc1	–
CC(=O)N1CCC(CC(=O)NCCc2ncc(C)n2C(C)C)CC1	–
O=S(=O)(c1ccccc1)N1CCCC(c2nc(CCOc3ccc(F)cc3)no2)C1 (stereo not given)	–
CS(=O)(=O)N1CCC(Cc2ccc(C(=O)O)cc2)CC1	–
Cc1ccc(-c2nc3cnccn3c2NCCC(=O)N(C)C)cc1	–
Cc1ccc(NC(=O)CSc2nc(C)c(Cc3ccccc3)c(=O)[nH]2)cc1C	–
CCn1ncc(N2CCC(NC(=O)CC(C)(C)C)CC2)cc1=O	–
O=C(NCc1cc(F)ccc1F)C1CN(S(=O)(=O)c2cccnc2)CC12CCCCC2 (stereo not given)	2.82µM
O=C(NCc1nnc2n1C(C(=O)O)CC2)c1ccc2c(c1)OC(F)(F)O2 (stereo not given)	–
COc1ccc2c(C)c(C(=O)N3CCCC3c3c(C)noc3C)oc2c1 (stereo not given)	–
O=C(c1cc(-c2ccc(Br)cc2)n[nH]1)N1CCN(S(=O)(=O)c2ccc(Br)cc2)CC1	8.9µM
O=C(NC(=O)c1ccccc1)Nc1ccc(-n2nc(C(F)(F)F)cc2C(F)(F)F)cc1	–
COc1ccc(CN2C[C@H]3CN(Cc4ccc(Cl)cc4)CCN3C2=O)cc1	–
CC(C)NC(=O)CN1C(=O)NC(c2ccccc2)C2=C1COC2=O (stereo not given)	–
O=C(NCCCN1CCOCC1)c1ccc(N2CC3CC(C2)[C@H]2CCCC(=O)N2C3)nc1 (stereo not given in full)	–
CCN1CCN(c2cc(C)c3cc(NC(=O)/C=C/c4ccc(OCCC(C)C)cc4)ccc3n2)CC1	1.1µM
CCOC(=O)c1c(NC(=O)CSc2nc(-c3ccccc3)cc(C(F)(F)F)n2)sc(C)c1C	–
O=C1NC2(Cc3ccccc31)CN(C(=O)C1CCCC1)C2	–
CCC(CC)NC(=O)c1cnc2cc(C)nn2c1	–
CCOC(=O)c1cccc(NC(=O)N2CCC(CN3CCc4ccccc4C3)CC2)c1	–
CCC1(C(=O)Nc2ccc(C)cc2)CCCCC(=O)N1 (stereo not given)	–
O=C(Cc1ccc2c(c1)OCC2)Nc1ccc2c(c1)C(=O)N1CCC[C@H]1C(=O)N2	–
SMILES	Pf Dd2 inh
CC1=NOC2(CCN(Cc3ccc(C)cc3)CC2)C1	–
COc1ccccc1NC(=O)N1CCCC(Cn2cnc3cccnc32)C1 (stereo not given)	–
CCNC(=O)N1CCC(c2noc(COc3ccc(C)cc3)n2)CC1	10µM
COc1ccccc1C(=O)N1CCC2(CC1)NC(=O)N(c1ccc(F)cc1)N2	–
O=c1c(S(=O)(=O)c2ccccc2)cn(Cc2ccccc2)c2cc(N3CCOCC3)c(F)cc12	8.91µM
CN1CCN(C(=O)c2cc3c(s2)CCN(C(=O)c2ccc(Cl)cc2)C3)CC1	11µM
O=C1NCc2ccccc2CC12CCCN2Cc1ccc(Cl)cc1 (stereo not given)	–
CC(=O)Nc1ccc(NC(=O)c2cccc(CN3CCCC(C#N)C3)c2)cc1 (stereo not given)	–
CS(=O)(=O)N1CCC2(CC1)CC(c1ccccc1)C(=O)N(C1CC1)C2 (stereo not given)	–
COc1ccc(-c2nc3cc(C)ccc3cc2CN2CCC[C@H]2C(N)=O)cc1OC	–
Cc1cc(CN2CCC3(CC2)CCN(C(=O)c2ccco2)CC3CO)on1 (stereo not given)	–
O=C(O)c1ccc(CN2C[C@H](O)C[C@H]2c2nc(-c3ccncc3)no2)cc1	–
CC(C)NC(=O)N1CCC(c2nc(C3CCOCC3)no2)CC1	–
O=C(NC1CCCC1)N1CCCC(Cn2c(C3CC3)nc3cccnc32)C1 (stereo not given)	–
O=C1CC(c2ccccc2)N(C(=O)C2CCCC2)CCCCCCN1 (stereo not given)	–
Cc1ccccc1-c1nc(CS(=O)(=O)CC(=O)Nc2c(C)cccc2C)c(C)o1	–
